GPR151 activ: activators of human GPR151, primary screen, cell-based, PathHunter beta-arrestin, luminescence; activation, % at 11.2 µM; AID 1508602, 2020; PathHunter beta-arrestin GPR151 cells; 650,000 tested, 1% active; in the data active = activation above about 4.9%;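 note: 0% = median of compound wells and 100% = cells with positive control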
FBW7 act: FBW7 E3 ligase activators, primary screen, biochemical, AlphaScreen, human; AID 1259310, 2017; AlphaScreen FBW7–phospho-cyclin E peptide binding, activator screen; F-box/WD repeat-containing protein 7 (Homo sapiens), Q969H0; 650,000 tested, 0.13% active; normalized activity (activation), % at 26.1 µM; in the data active = normalized activity above about 1.9%;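 note: purified mutant Fbw7 with reduced substrate affinity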
MITF primary: MITF inhibitors, primary screen, biochemical, AlphaScreen, human. AlphaScreen MITF homodimerization, bead proximity signal. inhibition, % at 2.6 µM. 650,000 tested, 0.91% active. AID 1259374, 2018; in the data active = inhibition above about 50%;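 note: 0% = vehicle wells with protein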
TEAD-YAP block: TEAD-YAP interaction inhibition, primary screen, TEAD-YAP interaction inhibitor project, luminescence, HEK-TIYL cells | TEAD-Gal4/YAP UAS-luciferase luminescence | inhibition, % at 9.12 µM | 640,000 tested, 1.4% active | AID 1259422, 2018; in the data active = inhibition above about 32%;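 note: 0% = median of test compound wells and 100% = reference inhibitor wells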
GPR151 conf act: GPR151 activators, triplicate retest, confirmation, cell-based, PathHunter beta-arrestin, luminescence | shares compounds with GPR151 activ | GPR151 PathHunter beta-arrestin cells, 90 min; % of EA-reagent control over plate median | activation, % at 11.2 µM | 6,700 tested, under 10 active | AID 1508609, 2020;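 active = mean percent activation across replicates above the confirmation screen cutoff of 4.91%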
GPR119 ag: GPR119 activators in beta-arrestin cells, counter-screen for GPR151 activator project, cell-based, PathHunter beta-arrestin, luminescence, triplicate. shares compounds with GPR151 activ. 90 min; 0 = compound-well median, 100 = enzyme-acceptor control. activation, % at 11.2 µM. 6,700 tested, 0.3% active;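 active = mean percent activation in the counterscreen above 29.09%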;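 note: counterscreen on off-target GPR119 to flag nonselective hits from the GPR151 activator screen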
Target sequence (Q8TDV5 whole entry, looked up): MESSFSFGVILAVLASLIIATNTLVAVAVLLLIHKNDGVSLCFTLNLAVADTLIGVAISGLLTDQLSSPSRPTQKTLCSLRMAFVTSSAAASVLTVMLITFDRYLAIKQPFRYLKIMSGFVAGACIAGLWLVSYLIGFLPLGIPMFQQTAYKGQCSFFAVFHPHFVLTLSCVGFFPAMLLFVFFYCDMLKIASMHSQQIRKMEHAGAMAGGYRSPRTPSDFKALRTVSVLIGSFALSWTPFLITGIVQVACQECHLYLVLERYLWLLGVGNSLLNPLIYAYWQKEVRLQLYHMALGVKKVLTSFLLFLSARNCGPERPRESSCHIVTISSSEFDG
Numbers without * were called inactive; . = no result given; ! = not active in a repeat. Hits are enriched below; roughly 3.5% of the tested compounds scored in any of these assays.

SMILES	GPR151 activ	FBW7 act	MITF primary	TEAD-YAP block	GPR151 conf act	GPR119 ag
O=C1CN=C(c2ccccc2)c2ccccc2N1Cc1ccc([N+](=O)[O-])cc1	2	0	-1	-7	.	.
O=C1NC(=O)N(Cc2ccco2)C(=O)/C1=C\c1cn(Cc2ccccc2)c2ccccc12	0	0	28	0	.	.
COP(=O)(OC)C(NC(=O)c1cccc2ccccc12)C(Cl)(Cl)Cl (centres undefined)	0	0	7	8	.	.
CCCCNC(=O)N1c2ccc(C)cc2C2CN(C)CCC21 (centres undefined)	5.9*	0	-2	5	-1	6
Cc1cc(S(=O)(=O)N2CCCC2)ccc1OCC(=O)N1CCN(C)CC1	-1	0	1	-2	.	.
O=[N+]([O-])c1ccccc1CN1CCN(Cc2ccccc2)CC1	2	0	17	-10	.	.
COc1cccc([C@H](C)NC(=O)c2cn(CCN3CCCC3)c3cc(-c4cn[nH]c4)ccc23)c1	11*	0	16	-3	0	1
CCOC(=O)C1C2NC(=S)N(c3c(C)cccc3C)C1(C)Oc1c(Cl)cc(Cl)cc12 (centres undefined)	2	0	-1	-14	.	.
O=[N+]([O-])c1ccc(NCCOc2cccc3ccccc23)c2ncccc12	1	0	-4	3	.	.
N#Cc1ccc(NC(=O)CSc2n[nH]c(-c3cccs3)n2)cc1Cl	11*	0	-2	-3	0	13
C[C@H](Cc1ccc2c(c1)OC(C(=O)O)(C(=O)O)O2)NC[C@H](O)c1cccc(Cl)c1	1	0	3	-4	.	.
CCOC(=O)C1C2NC(=S)N(c3ccccc3OC)C1(C)Oc1c(Cl)cc(Cl)cc12 (centres undefined)	1	0	20	0	.	.
Cc1[nH]c2c(Cl)ccc(Cl)c2c1CCN	6.8*	0	0	-1	0	1
CC[n+]1c(/C=C/C=C2\N(C)c3ccccc3C2(C)C)n(-c2ccccc2)c2ccc(C)cc21	11*	0	-8	91*	3	39*
COc1ccccc1N1CCN(Cc2ccc([N+](=O)[O-])cc2)CC1	5.5*	0	37	8	-1	8
COc1cc2c(cc1O)[C@@H]1Cc3ccc(OC)c(O)c3CN1CC2	6.0*	0	14	44*	1	-13
CC(C)N1CCN(Cc2ccc(Br)cc2)CC1	1	0	26	-3	.	.
N#CC1=C(N)C(C#N)(C#N)[C@@H](c2ccc(F)cc2)[C@@H]2CSCC=C12	-1	1	4	-14	.	.
Cc1cc(OCc2cccc(Cl)c2)c2c3c(c(=O)oc2c1)CCCC3	0	0	-10	-6	.	.
CC(C)(C)c1cc(C=C(C#N)C#N)cc(C(C)(C)C)c1O	6.4*	0	-5	91*	1	18
CC1=NCCc2c1[nH]c1cc(O)ccc21	5.0*!	0	-3	6	3	1
CCN(CC)c1ccc(/C=C\[N+](=O)[O-])c(C)c1	6.7*	0	-10	7	1	18
C=CCN1C(=O)/C(=C/c2ccc(Cl)cc2Cl)C(=O)NC1=S	9.1*	0	9	4	-1	-8
COc1ccccc1-n1c(/C=C/c2ccc([N+](=O)[O-])cc2)nc2ccccc2c1=O	-1	0	-15	16	.	.
CCn1c(/C=C/C=C2\N(C)c3ccccc3C2(C)C)[n+](Cc2ccccc2)c2ccccc21	8.7*	0	-5	92*	3	27
SMILES	GPR151 activ	FBW7 act	MITF primary	TEAD-YAP block	GPR151 conf act	GPR119 ag
COc1ccccc1CCNCc1ccc(OC)c(OC)c1	0	0	20	-7	.	.
CCN(CC)c1ccc(CN2CC3CC(C2)c2cccc(=O)n2C3)cc1 (centres undefined)	1	0	10	-4	.	.
CC(=O)NC1(c2ccccc2)CC(C)N(C)CC1C (centres undefined)	5.0*	0	-27	7	0	7
CCOc1cc(CN2CCN(c3ccccc3F)CC2)ccc1O	-2	0	30	-2	.	.
Cc1c(C(=O)c2ccc3ccccc3c2)c2cccc3c2n1[C@H](CN1CCOCC1)CO3	5.4*	1	10	.	1	-9
OCC1OC(Oc2ccc(Br)cc2)C(O)C(O)C1O (centres undefined)	0	0	-1	-5	.	.
N#Cc1ccc(NC(=O)CN2c3cccc4cccc(c34)S2(=O)=O)cc1Cl	5.2*	1	19	17	1	-3
CN1CCN(c2ccc([N+](=O)[O-])cc2C=O)CC1	5.9*	0	13	1	1	7
O=C1C=C2C=C[C@H]3C[C@]2(O1)[C@@H]1CCCCN13	9.6*!	0	23	-3	-1	-12
O=C(Nc1ccccc1)N1CNC(=N[N+](=O)[O-])NC1	3	0	-3	-4	.	.
COc1ccc(CC(=O)N2CCN(Cc3nc(-c4ccc(Cl)cc4)cs3)CC2)cc1OC	15*	1	8	61*	0	4
CC(=O)OCC(=O)[C@H]1CC[C@H]2[C@@H]3CC[C@H]4C[C@H](O)CC[C@]4(C)[C@H]3C(=O)C[C@]12C	6.2*	0	-5	.	0	7
COc1ccc(OC)c(CN2CCN(Cc3ccccc3)CC2)c1	0	0	6	-5	.	.
CC1CN(c2ccc(C(F)(F)F)cc2[N+](=O)[O-])CC(C)N1 (centres undefined)	1	0	7	2	.	.
CC(C)P(=O)(Nc1ccccc1)C(C)C	8.0*	0	1	4	0	7
Cc1nonc1-c1n[nH]c2nonc12	-1	0	9	-11	.	.
Cc1csc(NC(=O)c2cccn(Cc3ccc(Cl)cc3)c2=O)n1	4.9*	0	17	-2	-1	-16
CCN1CCN(Cc2ccc([N+](=O)[O-])cc2)CC1	10*	0	-5	10	-1	12
CC(=O)c1ccc(N2CCN(Cc3ccc(F)cc3)CC2)cc1	0	0	30	-11	.	.

Screening results (PubChem)
